KDM5B inhibitor – blocks human KDM5B histone demethylase activity; KDM5B demethylase, FDH-coupled NADH fluorescence (FDH is formaldehyde dehydrogenase); Potency, µM (highest dose often 57.7 µM), usual class: inhibitors; actives 2.6% (n = 220,000); active = well fitted inhibition curve with a large enough effect; also: 0% is about no effect; nearly all actives have a fitted effect of over 70% in size
Target sequence (Q9UGL1 whole entry, looked up): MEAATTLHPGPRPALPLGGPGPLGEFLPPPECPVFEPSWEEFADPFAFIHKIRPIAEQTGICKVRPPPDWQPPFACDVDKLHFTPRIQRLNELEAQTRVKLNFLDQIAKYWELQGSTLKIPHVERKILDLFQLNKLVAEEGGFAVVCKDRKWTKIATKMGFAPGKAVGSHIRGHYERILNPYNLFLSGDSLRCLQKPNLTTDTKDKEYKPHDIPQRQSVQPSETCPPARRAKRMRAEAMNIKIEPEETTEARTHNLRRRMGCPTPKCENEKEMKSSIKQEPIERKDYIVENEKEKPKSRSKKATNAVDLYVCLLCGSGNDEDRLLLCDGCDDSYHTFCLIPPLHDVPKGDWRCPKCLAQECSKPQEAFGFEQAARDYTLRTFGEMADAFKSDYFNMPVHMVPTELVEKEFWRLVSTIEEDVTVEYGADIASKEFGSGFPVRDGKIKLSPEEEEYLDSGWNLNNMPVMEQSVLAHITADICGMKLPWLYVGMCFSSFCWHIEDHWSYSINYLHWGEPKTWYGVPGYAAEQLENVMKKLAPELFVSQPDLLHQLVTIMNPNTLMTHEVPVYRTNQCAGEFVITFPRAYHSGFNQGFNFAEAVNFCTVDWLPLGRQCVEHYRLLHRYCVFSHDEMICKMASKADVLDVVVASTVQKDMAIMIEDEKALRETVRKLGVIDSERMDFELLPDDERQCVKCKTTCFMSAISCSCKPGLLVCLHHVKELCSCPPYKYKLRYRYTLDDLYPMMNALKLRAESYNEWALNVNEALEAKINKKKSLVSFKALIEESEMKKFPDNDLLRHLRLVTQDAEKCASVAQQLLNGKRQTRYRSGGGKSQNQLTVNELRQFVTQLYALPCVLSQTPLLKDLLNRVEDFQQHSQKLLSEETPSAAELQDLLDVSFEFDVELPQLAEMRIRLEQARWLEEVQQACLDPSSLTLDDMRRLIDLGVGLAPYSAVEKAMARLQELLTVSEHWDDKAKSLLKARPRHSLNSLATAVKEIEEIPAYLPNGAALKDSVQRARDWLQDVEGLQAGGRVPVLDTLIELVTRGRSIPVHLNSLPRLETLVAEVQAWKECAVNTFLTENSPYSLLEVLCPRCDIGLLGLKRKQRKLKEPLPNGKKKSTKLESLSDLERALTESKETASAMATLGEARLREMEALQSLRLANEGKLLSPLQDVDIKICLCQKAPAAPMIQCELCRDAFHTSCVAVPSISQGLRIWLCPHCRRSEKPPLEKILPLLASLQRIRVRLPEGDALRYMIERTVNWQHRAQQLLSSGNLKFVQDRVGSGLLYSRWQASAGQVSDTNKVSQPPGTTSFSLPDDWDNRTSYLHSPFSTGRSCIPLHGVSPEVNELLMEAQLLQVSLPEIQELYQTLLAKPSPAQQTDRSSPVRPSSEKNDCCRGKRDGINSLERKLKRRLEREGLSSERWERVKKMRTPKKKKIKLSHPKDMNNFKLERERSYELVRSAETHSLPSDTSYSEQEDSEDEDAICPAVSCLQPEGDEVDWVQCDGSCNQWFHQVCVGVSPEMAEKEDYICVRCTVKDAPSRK
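Measured: NADH fluorescence change, 30 min, RT. System: KDM5BΔAP 200 nM final, H3K4me3 peptide, α-KG, Fe(II), ascorbate, NAD⁺ plus FDH, pH 7.5 HEPES. Compounds: titrated, 10 min pre-incubation with enzyme.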
The depositor's hits bear a star. This is one part of a sample in which hits are shown more often than they occur. Potency is read from the fitted curve at half-maximal effect.

For COc1ccc(C2CCCCCN2C(=O)NCCn2ccnc2)cc1 (centres undefined) the results were KDM5B inhibitor inactive.
For N#CCCn1c(SCC(=O)Nc2ccc(-c3ccccc3)cc2)nc2ccccc21 the results were KDM5B inhibitor inactive.
`CCN(Cc1nc(COC)no1)Cc1cn[nH]c1-c1ccc(F)cc1` gave KDM5B inhibitor inactive.
`CC(=O)N1CC[C@H](c2nc3cc(F)ccc3o2)C1` gave KDM5B inhibitor inactive.
`OCCC1CN(c2nc(-c3ccccc3)nc3c2CCC3)CCN1C1CCCC1` (centres undefined) gave KDM5B inhibitor inactive.
Screening COCCNC(=O)c1ccc2nnc(-c3cncc(Cl)c3)n2c1 returned KDM5B inhibitor 100µM*.
CSc1nc(-c2ccc(C)cc2)c(C#N)c(N2CCN(C)CC2)n1 was read as KDM5B inhibitor inactive.
`O=C(Cc1c[nH]c2ccccc12)N1CCC(C(=O)N2CCCCCC2)CC1` gave KDM5B inhibitor inactive.
CCCOc1ccc(CCNC(=O)C2NCCc3[nH]cnc32)cc1OC (centres undefined) was read as KDM5B inhibitor inactive.
Screening c1ccc(-c2noc(-c3cncnc3N3CCCCCC3)n2)cc1 returned KDM5B inhibitor inactive.
C[S+](=O)([O-])Nc1cccc(-c2cc(-c3cccnc3)c3cncn3c2)c1 was read as KDM5B inhibitor 35.5µM*.
Fc1ccc(C2=CC(c3cccc(Br)c3)n3nnnc3N2)cc1 (centres undefined) was read as KDM5B inhibitor inactive.
`Cc1ccc2cccc(NC(=O)c3ccc(N4CCCCC4)c([N+](=O)[O-])c3)c2n1` gave KDM5B inhibitor inactive.
For O=C(c1cc(=O)c2ccccc2o1)N(Cc1ccc(Cl)cc1)Cc1ccco1 the results were KDM5B inhibitor inactive.
Cc1[nH]c(-c2ccccc2)nc1C(=O)N[C@H](c1cnn(C)c1)C1CC(O)C1 (some centres undefined) was read as KDM5B inhibitor inactive.
CCCCCNC(=O)c1nnn2cc(C)[nH]c(=O)c12 was read as KDM5B inhibitor inactive.
Screening Cc1c(-c2ccccc2)c(=O)oc2cc(OC(=O)N3CCOCC3)ccc12 returned KDM5B inhibitor inactive.
For Cc1ccccc1C(=O)N1CCc2nc3cc[nH]n3c(=O)c2C1 the results were KDM5B inhibitor 28.2µM*.
Screening Cc1ccc(NC(=O)CCC[C@H]2NC[C@@H]3C[C@H]2CN(Cc2ccccc2)C3)cc1 returned KDM5B inhibitor inactive.
Cc1noc([C@@H]2CN(Cc3ccc(F)cc3F)C[C@H]2CO)n1 was read as KDM5B inhibitor inactive.
For Clc1ccc(N2CCN(c3ncnc4nc[nH]c34)CC2)cc1Cl the results were KDM5B inhibitor inactive.
COc1ccnc(-c2nnc3ccc(N4CCc5ccccc5CC4)nn23)c1 was read as KDM5B inhibitor 31.6µM*.
COC(=O)N1CCC2(C1)N=C(c1ccccn1)C(=O)N2 (centres undefined) was read as KDM5B inhibitor 35.5µM*.
For CNC(=O)c1cccc(Nc2ncc3c(n2)CN([S+](=O)([O-])c2cccc(OC)c2)CCN3)c1 the results were KDM5B inhibitor inactive.
C/C(=N\NC(N)=S)c1ccc(-c2ccc(Br)cc2)cc1 was read as KDM5B inhibitor inactive.
For CS(=O)(=O)c1ccc(C(=O)Nc2ccc(-c3cn4ccsc4n3)cc2)cc1 the results were KDM5B inhibitor inactive.
For COc1ccc(-c2nc(CN3CCC(CO)CC3)c(C)o2)c2ccccc12 the results were KDM5B inhibitor 25.1µM*.
For C#CCNC(=O)C[C@@H]1c2nc(NC(=O)C(C)(C)C)sc2C[C@@H]2[C@](C)(CO)[C@H](O)CC[C@]21C the results were KDM5B inhibitor inactive.
Screening O=C(c1cccc(F)c1)N1CCC2(CC1)N=C(c1ccc(Cl)cc1)NO2 returned KDM5B inhibitor 20µM*.
COC(=O)[C@@H]1Cc2nc[nH]c2CN1Cc1ccc(Cl)cc1 was read as KDM5B inhibitor 31.6µM*.
CC(C(=O)Nc1ccccc1Cl)n1nc(-c2ccccc2)ccc1=O (centres undefined) was read as KDM5B inhibitor inactive.
`OCC1CN(c2ncccn2)CC12CCN(Cc1ccc3[nH]ccc3c1)CC2` (centres undefined) gave KDM5B inhibitor 22.4µM*.
Screening CCCCn1nc(C(=O)Nc2ccccc2)c2ccccc2c1=O returned KDM5B inhibitor inactive.
Cc1noc(CC2CCOC3(CCN(Cc4ccc(F)cc4F)CC3)C2)n1 (centres undefined) was read as KDM5B inhibitor inactive.
For CCOC(=O)c1c(C)oc2nc(C)nc(Nc3cccc(OC)c3)c12 the results were KDM5B inhibitor inactive.
Screening COCCNC(=O)c1ccc2nccn2c1 returned KDM5B inhibitor 35.5µM*.
For O=C(NCCc1cccc(F)c1)C1CC(=O)N(c2n[nH]c3ccccc23)C1 (centres undefined) the results were KDM5B inhibitor 22.4µM*.
CC1Cc2nc(SCC(=O)N3CCCC3)n(-c3ccccc3)c(=O)c2S1 (centres undefined) was read as KDM5B inhibitor inactive.
CC(C)C1Cc2c(sc3nc(SCC(=O)c4ccccc4)nc(N)c23)CO1 (centres undefined) was read as KDM5B inhibitor inactive.
CCCN1CCCC12Cc1ccccc1CN(C(=O)CNC(C)=O)C2 (centres undefined) was read as KDM5B inhibitor inactive.
Screening c1cncc(-c2nc(NC3CC3)c3ccccc3n2)c1 returned KDM5B inhibitor inactive.
`O=C(c1cccc(Cl)c1)N1CCC(N2CCCCCC2=O)CC1` gave KDM5B inhibitor inactive.
`Cc1cnc(NC(=O)C(C)(C)Oc2ccc(Cl)cc2Cl)s1` gave KDM5B inhibitor inactive.
Screening O=C(Nn1cnnc1)c1ccc(Cl)cc1Cl returned KDM5B inhibitor inactive.
For Cc1ccsc1CN1CCCN(S(=O)(=O)c2ccccc2)CCC(=O)NCC1 the results were KDM5B inhibitor inactive.
CC1=C[C@@H](CN2CCC(C)CC2)[C@H](C(C)C)C[C@H]1Cc1nnc(-c2cccnc2)o1 was read as KDM5B inhibitor inactive.
For O=C(C1CCC(=O)N(C2CCCC2)C1)N1CCN(c2nccs2)CC1 (centres undefined) the results were KDM5B inhibitor inactive.
`CNC(=O)CCn1ncc2cc(OCc3ccccc3-c3cccc(O)c3)ccc21` gave KDM5B inhibitor inactive.
Screening Nc1nonc1C(=O)N1CCCN(C(=O)Nc2ccc(Cl)cc2)CC1 returned KDM5B inhibitor inactive.
COc1ccc(C(=O)N2CCCC(n3cc(-c4nc(C(C)C)no4)nn3)C2)cc1F (centres undefined) was read as KDM5B inhibitor inactive.
`Fc1ccccc1-c1noc(N2CCOCC2)n1` gave KDM5B inhibitor inactive.
`CN(C)C(=O)c1nc(-c2ccccc2)c2ccccn12` gave KDM5B inhibitor inactive.
Cc1cc(C)n(-c2nc3c(c(=O)n(C)c(=O)n3C)n2Cc2ccccc2Cl)n1 was read as KDM5B inhibitor inactive.
For COc1ccc(CNC[C@H]2Cn3c(-c4ccc(Cl)cc4)cnc3CO2)cn1 the results were KDM5B inhibitor inactive.
COc1cc(/C=C/C2=Nc3ccccc3SC(C)(C)C2)ccc1O was read as KDM5B inhibitor inactive.
For COc1cccc(-c2cc(C(=O)NCCc3cnc[nH]3)c3c(c2)N(C)CCO3)c1OC the results were KDM5B inhibitor 28.2µM*.
For Cc1cc(C(=O)Nc2ccc(SC3CCCC3)cc2)c(C)o1 the results were KDM5B inhibitor inactive.
CCCOc1c(Cl)cc(C2C3=C(CCCC3=O)OC3=C2C(=O)CCC3)cc1OCC was read as KDM5B inhibitor inactive.
Screening c1ccc(-c2noc(Nc3ccc4c(c3)OCCO4)n2)cc1 returned KDM5B inhibitor inactive.
Cc1nc(-c2ccccc2)ccc1C(=O)N1CCS(=O)(=O)c2ccccc21 was read as KDM5B inhibitor inactive.
`Cc1sc(-c2nc(-c3cccc(F)c3)no2)cc1S(=O)(=O)Nc1ccc(F)cc1` gave KDM5B inhibitor inactive.
For OCC1CN(Cc2ccccc2)CC12CCN(C1CCC1)CC2 (centres undefined) the results were KDM5B inhibitor inactive.

Screens (PubChem BioAssay)
